# From PubChem BioAssay (NCI)
# About 83,000 compounds went through this panel and 20% of them were active in at least one assay; those are over-represented in the sample as a whole.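 Interpretation: 100, growth as untreated; towards 0, rising growth inhibition; 0, no net growth; 0 to -100, cell death. Compounds scoring below 10 were considered active.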 Values without a mark were called inactive. The source made the active and inactive calls.
# Legend:
# Test in all cases: NCI-60 one-dose screen, 48 h (100 = growth as untreated, 0 = no growth, -100 = all killed)
# RPMI-8226 leukemia = conditions: 10 µM unless noted
# OVCAR-8 ovarian = conditions: 10 µM unless noted
# OVCAR-5 ovarian = conditions: 10 µM unless noted
# OVCAR-4 ovarian = conditions: 10 µM unless noted
# IGROV1 ovarian = conditions: 10 µM unless noted
# OVCAR-3 ovarian = conditions: 10 µM unless noted
# HS 578T breast = conditions: 10 µM unless noted
# NCI/ADR-RES ovarian = conditions: 10 µM unless noted
# T-47D breast = conditions: 10 µM unless noted
# BT-549 breast = conditions: 10 µM unless noted
# MDA-MB-435 melanoma = conditions: 10 µM unless noted
# SW-620 colon = conditions: 10 µM unless noted
# MCF7 breast = conditions: 10 µM
# HCT-116 colon = conditions: 10 µM unless noted
# HCC-2998 colon = conditions: 10 µM unless noted
# KM12 colon = conditions: 10 µM unless noted
Structure (SMILES),growth (RPMI-8226 leukemia),growth (OVCAR-8 ovarian),growth (OVCAR-5 ovarian),growth (OVCAR-4 ovarian),growth (IGROV1 ovarian),growth (OVCAR-3 ovarian),growth (HS 578T breast),growth (NCI/ADR-RES ovarian),growth (T-47D breast),growth (BT-549 breast),growth (MDA-MB-435 melanoma),growth (SW-620 colon),growth (MCF7 breast),growth (HCT-116 colon),growth (HCC-2998 colon),growth (KM12 colon)
O=c1cc(-c2ccccc2)oc2cc(OCc3cn(Cc4ccc(F)cc4)nn3)cc(OCc3cn(Cc4ccc(F)cc4)nn3)c12,45.6%,12.7%,55.1%,-9.56% (active),43.5%,21.2%,20.9%,70.4%,40.6%,18.8%,40.9%,60.3%,53.3%,18.2%,74.1%,43.3%
COC(=O)c1c2c(c(C)[n+]([O-])c1C)C(=O)C=C(NCc1ccc(F)c(F)c1)C2=O,-6.01% (active),-2.54% (active),-83.1% (active),-98.7% (active),-67.3% (active),-47.2% (active),-20.4% (active),-17.5% (active),-42.5% (active),-97.2% (active),-92.2% (active),-43% (active),-65.7% (active),-53.9% (active),-66.5% (active),-14.9% (active)
CCN1C(=O)N(CC)C2C1NN=c1s/c(=C3\C(=O)N(CC(C)(C)C)c4ccccc43)c(=O)n12 (stereo not drawn),36.7%,32.7%,51.1%,27.6%,24.1%,-18.4% (active),18.9%,11.3%,58.1%,21.7%,-21.3% (active),42.8%,20.2%,7.62% (active),26.7%,17.6%
c1ccc2c(c1)oc1cc3sccc3nc12,99.4%,101%,109%,102%,95.8%,107%,101%,102%,101%,89.5%,99.7%,96.6%,99.8%,96.7%,118%,108%
Nc1nc(-c2ccccc2Br)nn1-c1nc2ccccc2s1,102%,97.6%,98%,101%,101%,108%,104%,105%,105%,100%,95%,104%,78.4%,103%,110%,101%
O=c1c2cc(F)ccc2sc2c(Nc3ccncc3)nc3ccccc3c12,-31.4% (active),-18% (active),-2.06% (active),-67.5% (active),70.7%,36.5%,75.3%,-9.24% (active),-3.72% (active),81.5%,-62.1% (active),-74.6% (active),-77.9% (active),-48.9% (active),75.9%,1.24% (active)
O=C(c1nc2ccccc2[nH]1)C1C(c2cccc([N+](=O)[O-])c2)C2CC3CCCCC3N2[C@@]12C(=O)Nc1cc(Cl)ccc12 (stereo partly drawn),7.96% (active),45.1%,32%,27.5%,10.3%,45.5%,33.6%,39.7%,38.4%,52.9%,35.8%,37.9%,16.3%,13%,23.9%,32.5%
COC(=O)c1ccc(NC(=O)CSc2nc3ccccc3c(=O)n2-c2ccccc2)cc1,89.4%,101%,94.7%,90.6%,90.9%,92.6%,101%,104%,92.1%,94.4%,104%,105%,106%,97.7%,98.8%,99.8%
O=C(NCc1ccccc1)C1CN(c2ccc(Cl)cc2)N(c2ccc(Cl)cc2)C1=O (stereo not drawn),85.5%,86.5%,95.2%,88.3%,92.1%,51.7%,74.7%,69.9%,63.9%,83.4%,3.28% (active),60.8%,49.8%,83.8%,99.4%,59.8%
CCCCN1CCN(c2ccc3nc(-c4ccc5nc(-c6ccc(OCC)cc6)[nH]c5c4)[nH]c3c2)CC1,-25.3% (active),70.1%,135%,55.2%,71.9%,-18% (active),74.4%,87.8%,59.7%,83.9%,55.1%,8.61% (active),1.77% (active),21.1%,90.3%,49.1%
COc1ccc(/C=C/C(=O)c2ccc(Nc3nc(NCCO)nc(Nc4ccc(Cl)cc4)n3)cc2)cc1,8.06% (active),71.8%,95.7%,62.6%,98%,73.1%,87.5%,83.2%,38%,61.3%,65.4%,91.1%,12.9%,19.8%,57.2%,41%
COc1ccc(/C(C#N)=C/c2nc3c(N4CCOCC4)nc(Cl)nc3n2C)cc1OC,-7.23% (active),14.5%,33.3%,-25% (active),3.01% (active),-86.1% (active),13.2%,11.7%,-17.1% (active),-15.7% (active),-64.5% (active),-53.7% (active),6.49% (active),-73.2% (active),2.12% (active),-0.417% (active)
NCCOc1ncccc1/C=C1\c2ccccc2-c2ccc(F)cc21,-14.6% (active),14.9%,32.1%,43.3%,26.1%,36.7%,44.2%,29.9%,21.2%,82.4%,60.7%,14.7%,14.9%,15%,18.3%,8.88% (active)
